SMILES strings stand for the structures. Screen size: about 420,000 compounds; about 50,000 (12%) were called active. A call without a number means that no potency is given here. Not shown: some 26% with an inconclusive outcome. For the sample, actives were picked, then their nearest neighbours and some compounds at random. A number with no mark means an inactive call. Calls follow the shape of the dose curve; as a rule, active = well fitted inhibition curve with a large enough effect; inconclusive = small, poorly fitted or top-dose-only effect; inactive = flat fitted curve, though single readings scatter.
Potency is read from the fitted curve at half-maximal effect.

The test in a line: qHTS for Inhibitors of human tyrosyl-DNA phosphodiesterase 1 (TDP1): qHTS in cells in presence of CPT. Also: nearly all actives have a fitted effect of over 55% in size. The settings on record: chicken DT40 Tdp1-/-;hTDP1 cells + 20 nM CPT, ATP luminescence, 48 h; series mostly up to 46.2 µM. Put shortly:
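Cell growth measured by CellTiter-Glo luminescence after a minimum 48 h, 37 C compound exposure with 20 nM CPT in Tdp1-knockout DT40 cells stably expressing hTDP1, seeded 400/well; qHTS titration format.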
For `CC1(C(=O)NS(=O)(=O)c2ccccc2)CCN1C(=O)C1CCCCC1` (centres undefined), the Potency entry is “inactive”. Same read-out and setting: under `Cc1cc(C)cc(NC(=O)c2cccc(NC(=O)C3C4CC5OC(=O)C3C5C4)c2)c1` (centres undefined) stands “inactive”; under `CN1C(=O)c2cccc3c(N)ccc(c23)C1=O`, “inactive”; under `O=C(Nc1ccccc1C(=O)Nc1ccncc1)c1ccc([N+](=O)[O-])cc1`, “inactive”. Same read-out and setting: as for `COc1ccc(CN2CCC(C)(Oc3cccc(F)c3)C2)c2ccccc12` (centres undefined), the figure is 23.1 µM (active). `NS(=O)(=O)c1ccc2nc(NC(=O)C3=COCCO3)sc2c1`: the Potency entry was “inactive”. Same read-out and setting: under `O=C(O)c1ccccc1/C=N/Nc1ccc(S(=O)(=O)Nc2ccc(Cl)cc2)cc1[N+](=O)[O-]` stands “inactive”; under `CC(C)(C)NC(=O)NC(=O)COC(=O)C1(C)CC1(Cl)Cl` (centres undefined), “inactive”. With `O=C(NNC1=C(C(=O)C(F)(F)F)CCC1)c1ccncc1`, the Potency is 1.64 µM (active). The same measure, in the same setting: under `COc1ccccc1NC(=O)c1ccc(N2CC3CC(C2)c2cccc(=O)n2C3)c(NC(=O)c2cccnc2)c1` (centres undefined) stands “inactive”. As for `O=C(CN1C(=O)c2ccc([N+](=O)[O-])cc2C1=O)Nc1nnc(C2CC2)s1`, the Potency result is “inactive”.

`O=C(COc1ccc([N+](=O)[O-])cc1)Nc1ccc(N2CCCC2)cc1`: the Potency result is “inactive”. Same read-out and setting: as for `COc1cccc(N2CCN(c3ccc4nnc(CCC(=O)N5CCN(C)CC5)n4n3)CC2)c1`, the entry is “inactive”.

Turning to `Cc1nc(-c2ccc(Cl)cc2)sc1C(=O)NN`, the Potency result is “inactive”. Same read-out and setting: under `CC(=O)NC(Cc1ccccc1)C(=O)NC1CCN(c2ncccc2[N+](=O)[O-])CC1` (centres undefined) stands “inactive”.

Consider `Cc1nc(N)nc(Cl)c1CCC1OCCO1`, for which the Potency result was “inactive”. Same read-out and setting: as for `CCc1ccc(S(=O)(=O)c2nnn3c2nc(N2CCN(CC)CC2)c2sccc23)cc1`, the entry is “inactive”; as for `O=C(COc1ccccc1)NCc1ccc2c(c1)CCN2C(=O)c1ccc(F)cc1`, 16.4 µM (active). Take `C[C@H]1CC[C@]2(O[C@@H](CCO)C[C@@H](O)[C@@H]2O)O1`: the Potency result is “inactive”. The same measure, in the same setting: under `CCOC(=O)C1CCN(c2ccc(C(=O)O)cc2[N+](=O)[O-])CC1` stands “inactive”. Turning to `CN(C)C(CNC(=O)c1ccc(OCc2cn3ccccc3n2)cc1)c1ccco1` (centres undefined), the Potency entry was “inactive”.

Turning to `CCOc1ccc(CCNC(=O)COC(=O)c2ccc(C)c(S(=O)(=O)N3CCOCC3)c2)cc1OCC`, the Potency result was “inactive”. For `Cn1c(C(=O)N2CCC(C(=O)N3CCN(c4ccccc4)CC3)CC2)cc2sccc21`, the Potency is 13 µM (active). Take `Cc1ccc(Cn2c(=O)n(-c3ccc(C)cc3)c(=O)c3c2c2cc(C)ccc2n3C)cc1`: the Potency entry is “inactive”.

Take `O=C(NCc1ccc2c(c1)OCO2)C(=O)NCC1OCCN1S(=O)(=O)c1ccc(F)cc1` (centres undefined): the Potency result was “inactive”. Same read-out and setting: under `CSCC(NS(=O)(=O)c1ccc(C)cc1)C(=O)O` (centres undefined) stands “inactive”; under `COCCNC(=O)C(c1ccc(O)cc1)N(C(=O)CCC(=O)Nc1nccs1)c1ccc(C)cc1` (centres undefined), “inactive”.

Consider `CCOc1ccc(C(C)=O)cc1COC(=O)CNC(=O)c1cccs1`, for which the Potency result was “inactive”.

As for `CC(C)=CCN1CCN(Cc2cc3ccccc3[nH]2)CC1CCO` (centres undefined), the Potency entry is “inactive”. Same read-out and setting: as for `c1ccc(-c2ccccc2OCCN2CCCCC2)cc1`, the entry is “inactive”; as for `CN(C)C(=O)CCc1ccc2c3c([nH]c2c1)[C@]1(C)[C@@H](C(=O)N2CCOCC2)C[C@H](CC(=O)NCCc2ccccn2)C(=O)N1CC3`, “inactive”. The same measure, in the same setting: under `COC(=O)CCCC1=CC2=C(c3ccccc3)C(=O)C(C)(OC(=O)C3CCCC3)C(=O)C2=CN1c1ccc(OC)cc1` (centres undefined) stands 20.6 µM (active); under `CCOC(=O)C1=C(NC(=S)NC(=O)c2ccccc2)c2ccccc2CC1(C)C`, “inactive”; under `CCOC(=O)C1CCN(C(=O)CN2C(=O)c3cccnc3Oc3ccc(C)cc32)CC1`, “inactive”. Still for that read-out and setting: under `O=C(C[C@H]1C[C@@H]2c3cc(NC(=O)C4CCC4)ccc3O[C@@H]2[C@H](CO)O1)NC1CCCCC1` stands “inactive”.

With `CCCc1nnc(SCC(=O)Nc2ccc(C(=O)OCC)cc2)o1`, the Potency was 23.1 µM (active). Still for that read-out and setting: as for `O=C(NCCCn1ccnc1)Nc1ccc(Cl)cc1Cl`, the entry is “inactive”; as for `O=C(CSc1nc2ccccc2[nH]1)Nc1nc(-c2ccccc2)c(-c2ccccc2)o1`, “inactive”. On the same count and under the same terms, under `CCCCNC(=O)OC1CC2CC1[C@H]1CCCCN1C2=O` (some centres undefined) stands “inactive”.

As for `O=C(CCc1nc(CN2CCN(S(=O)(=O)c3ccc(F)cc3)CC2)no1)N1CCCCC1`, the Potency entry was “inactive”. On to `FC(F)(F)c1cccc(-c2cn[nH]c2C2CCCN(Cc3cccn3-c3ccccn3)C2)c1` (centres undefined), for which the activity change, negative = growth inhibition is -7.96% [at 9.04 µM].

`CCN(c1ccccc1)S(=O)(=O)c1ccc(OCC(=O)N2CCCC2)cc1`: the Potency entry is “inactive”. As to `COc1ccc(/C=C/CN2CCN(Cc3ccc(C)cc3)C(CCO)C2)cc1` (centres undefined), the Potency result was “inactive”. As to `CCC(c1nc2ccccc2[nH]1)n1c(=O)c(-c2cccs2)nc2ccccc21` (centres undefined), the Potency is 18.4 µM (active). The same measure, in the same setting: under `CCCCc1nc2ccccc2c(NC(=O)CN2CCN(C)CC2)c1CCC` stands “inactive”; under `CCOc1ccc(CNC(=O)c2cc(=O)[nH]c3ccc(S(=O)(=O)N4CCCCC4)cc23)cc1`, “inactive”.

Consider `COc1ccc(CNC(=O)C2CCN(C(=O)c3ccccc3)CC2)cc1`, for which the Potency result is “inactive”. On the same count and under the same terms, as for `COC(=O)c1ccc(C)c(NC(=O)C2CC(=O)N(C3CCCC(C)C3C)C2)c1` (centres undefined), the entry is “inactive”. Same read-out and setting: under `COc1ccc(NC(C)=O)cc1NC(=O)CN1CCN(c2ccccn2)CC1` stands “inactive”. `CCCCNC(=O)C(C)N(CCN(C)C)C(=O)CCCN1C(=O)NC(c2ccc(Cl)cc2)C(C(=O)OCc2ccccc2)=C1C` (centres undefined): the Potency was 20.6 µM (active). Turning to `CCOc1ccc(C(=O)Nc2ccc(S(=O)(=O)Nc3cc(C)on3)cc2)cc1`, the Potency entry is “inactive”.

Turning to `CCOc1ccc(N2CC(C(=O)NCc3ccccn3)CC2=O)cc1` (centres undefined), the Potency entry is “inactive”.

As to `O=C(Nc1nnc(Cc2ccccc2)s1)c1cnccn1`, the Potency entry is “inactive”.

Consider `COc1cccc(-c2cc3nc4c(c(N5CCC6(CC5)OCCO6)n3n2)CCCC4)c1`, for which the Potency was 23.1 µM (active). Turning to `COc1ccc(C(=O)C2CCCN(C(=O)c3ccc(OC)o3)C2)c(C)c1` (centres undefined), the Potency was 20.6 µM (active). Take `O=C(Nc1cccc(F)c1)NC1CCCCCCC1`: the Potency was 18.4 µM (active).

`COCCCNC(=S)N(CCN(C)C)Cc1cc2cc3c(cc2[nH]c1=O)OCCO3`: the Potency entry is “inactive”. Still for that read-out and setting: under `COc1cc2nc(NCC(C)c3ccccc3)n3nc(-c4ccccc4)nc3c2cc1OC` (centres undefined) stands 16.4 µM (active). Still for that read-out and setting: under `CCC(C(=O)OC)n1cnc2c(oc3ccccc32)c1=O` (centres undefined) stands “inactive”; under `O=C(NCc1ccncc1)C(=O)NCC1OCCN1S(=O)(=O)c1ccc(Br)cc1` (centres undefined), “inactive”; under `C/C(=N\Nc1ccc(Cl)nn1)c1ccccc1O`, 0.58 µM (active). For `CCOC(=O)N1CCN(Cc2nc(N)nc(Nc3ccc(C)cc3)n2)CC1`, the Potency entry was “inactive”.

On to `Nc1nnnn1/N=C/c1cccc(Br)c1`, for which the Potency result was “inactive”. Regarding `COc1ccc(NC(=O)C2CCCN(S(=O)(=O)c3c(C)[nH]c(=O)[nH]c3=O)C2)c(OC)c1` (centres undefined), the Potency result was “inactive”. On the same count and under the same terms, under `C/C(=N/OC(=O)c1cccc(C(F)(F)F)c1)c1cnccn1` stands “inactive”; under `COc1ccc(-c2nc3cc(C)ccn3c2NC2CCCCC2)cc1SC1CCCCC1`, 29.6 µM (active); under `CCOc1ccccc1NC(=O)CCn1cnnn1`, “inactive”. Turning to `CC(=O)Nc1cccc(C(=O)OCC(=O)c2ccc3c(c2)OCO3)c1`, the Potency result was “inactive”.

As to `O=C(NCc1ccccn1)Nc1ccc(Cl)cc1`, the Potency entry was “inactive”. The same measure, in the same setting: as for `CCN(CCCNC(=O)c1cc(Nc2ccc(OC)cc2)nc2ccccc12)c1cccc(C)c1`, the figure is 20.6 µM (active); as for `COc1ccc(Cl)cc1NC(=O)CCC(=O)c1ccc(C)cc1`, “inactive”. Still for that read-out and setting: as for `CCCN(CCC)CCCNC(=O)CNC(=O)c1nn(-c2ccc(OC)cc2)c(=O)c2ccccc12`, the entry is “inactive”. On the same count and under the same terms, as for `COC(=O)C(C)Sc1nc2c(c(=O)n(C)c(=O)n2C)n1Cc1cccc(C)c1` (centres undefined), the entry is “inactive”; as for `CCCS(=O)(=O)N1CCC(n2c(C(F)(F)F)nc3cccnc32)CC1`, 3.66 µM (active); as for `O=C(c1cccs1)N(C(=O)c1cccs1)c1ccccn1`, “inactive”. Turning to `O=C(NN=Cc1ccc2c(c1)CCC2)c1ccccc1O`, the Potency result is “inactive”.

In the case of `CC(OC(=O)c1cccc(S(=O)(=O)N2CCOCC2)c1)C(=O)NCC1CCCCC1` (centres undefined), the Potency result is “inactive”. As to `COc1ccc(CCNC(=O)NS(=O)(=O)c2ccc(C)cc2)cc1OC`, the Potency entry was “inactive”.

Regarding `COc1ccc(C(=O)NCCn2nc(C)cc2C)cc1OC1CCN(C(C)=O)CC1`, the Potency entry is “inactive”.

With `CC(=O)N1N=C(c2ccccc2)OC1c1cccnc1` (centres undefined), the Potency result is “inactive”. Same read-out and setting: as for `CC1(C(=O)OCC(=O)Nc2ncc(Cl)cc2Cl)CC1(Cl)Cl` (centres undefined), the entry is “inactive”. Still for that read-out and setting: under `CCCNC(=O)N1CCC(c2ccc3c(c2)OCO3)CC1` stands “inactive”; under `Nc1nc(O)c(CC(=O)O)s1`, “inactive”. The same measure, in the same setting: as for `O=C(/C=C/c1cn(CC(O)CN2CCc3ccccc32)c2ccccc12)c1ccc(Br)cc1` (centres undefined), the figure is 18.4 µM (active); as for `COC(=O)c1ccc(S(=O)(=O)N2CCC(c3nc4ccccc4o3)CC2)cc1`, “inactive”; as for `CN(C)C(=O)c1ccc(NC(=O)COC(=O)c2cc3c(s2)CCCCC3)cc1`, “inactive”.

For the compound `O=C1CCC(C(=O)N2CCCCO2)CN1Cc1cccc(C(F)(F)F)c1` (centres undefined), the Potency result was “inactive”.

With `CCOc1ccc(-c2ccc(SCC(=O)N3CCOCC3)nn2)cc1`, the Potency entry is “inactive”. On to `CN(c1ccccc1)S(=O)(=O)c1ccc(Cl)c(C(=O)OCC(=O)NCc2ccco2)c1`, for which the Potency result is “inactive”. Same read-out and setting: under `CC(CN1CCC(n2nccc2NC(=O)C2CCCC2)CC1)c1ccccc1` (centres undefined) stands “inactive”; under `COc1cccc(/C=C2\C=C(c3ccc(C)cc3)OC2=O)c1OC(C)=O`, “inactive”. On the same count and under the same terms, as for `Oc1cc(O)c2c(c1)OC(c1ccc(O)c(O)c1)C(O)C2` (centres undefined), the entry is “inactive”; as for `Cc1cn(C)c(=O)n(C)c1=O`, “inactive”; as for `CCC(C)(C)n1nnnc1C(c1ccccc1OC)N1CCSCC1` (centres undefined), “inactive”. On the same count and under the same terms, under `Cc1ccc(C)c(N2CCN(C(=O)CN3C(=O)COc4ccc(S(=O)(=O)N5CCCCCC5)cc43)CC2)c1` stands 16.4 µM (active).

As to `Cc1ccc(N(Cc2cc3ccccc3[nH]c2=O)C(=O)c2cccs2)cc1`, the Potency result is “inactive”. Same read-out and setting: as for `O=C(CSc1nc2c(c(=O)[nH]1)CN(Cc1ccc(F)cc1)CC2)Nc1ccccc1Cl`, the entry is “inactive”; as for `CC1(C(=O)O)CCC(C(=O)Nc2ccc(Cl)c(Cl)c2)C1(C)C` (centres undefined), “inactive”; as for `CCN1C(=O)[C@H]2[C@@H](c3ccc(C(F)(F)F)cc3)N[C@]3(CCCN(Cc4ccc(Br)cc4)C3=O)[C@H]2C1=O`, 13 µM (active).

The record behind these values is PubChem BioAssay AID686979 (National Center for Advancing Translational Sciences (NCATS), 2013).
